Measured values from the supplement of paper PMC4188521.

Compound: CCc1cnn2c(NCc3ccc[n+]([O-])c3)cc(N3CCCC[C@H]3CCO)nc12 [dinaciclib]
Assay: cell viability remaining relative to DMSO control; higher = less cytotoxic (more viable cells)
Details: 100 nM; 24 h
How it was run: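 Solid tumour cell lines from commercial cell banks were exposed to 100 nM of the test compound for 24 hr, with final DMSO ≤0.2%. Viability was read as ATP luminescence with the CellTiter-Glo assay, following the manufacturer's instructions. Remaining viability is the ratio of light units in treated wells to DMSO-treated control wells, expressed as % of DMSO control. Values are means of 2–6 plates with triplicate wells per plate.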

Question: For HEC1A, which cell viability remaining is on record?
Answer: 49%

Question: With SKNDZ as the target, how does the cell viability remaining read?
Answer: 44.1%

Question: How did the cell viability remaining turn out when SW620 was run?
Answer: 58.5%

Question: For VCAP, which cell viability remaining is on record?
Answer: 37.8%

Question: HCC1500 was tested. Which cell viability remaining did it give?
Answer: 46.2%

Question: Which cell viability remaining does the source give for IGROV1 here?
Answer: 103%

Question: How did the cell viability remaining turn out when DV90 was run?
Answer: 56.2%

Question: How did the cell viability remaining turn out when COV644 was run?
Answer: 23.3%

Question: With WM115 as the target, how does the cell viability remaining read?
Answer: 69.1%

Question: Which cell viability remaining does the source give for DU145 here?
Answer: 81.7%

Question: Which cell viability remaining does the source give for SKMEL3 here?
Answer: 42.9%

Question: With DU4475 as the target, how does the cell viability remaining read?
Answer: 72.3%

Question: Which cell viability remaining does the source give for HMCB here?
Answer: 37.5%

Question: How did the cell viability remaining turn out when A375 was run?
Answer: 62%

Question: How did the cell viability remaining turn out when A2780 was run?
Answer: 44.5%

Question: With HEC108 as the target, how does the cell viability remaining read?
Answer: 63%

Question: Which cell viability remaining does the source give for H2452 here?
Answer: 21.1%

Question: With SKMEL28 as the target, how does the cell viability remaining read?
Answer: 56.2%

Question: How did the cell viability remaining turn out when HCC44 was run?
Answer: 85.8%

Question: How did the cell viability remaining turn out when KLE was run?
Answer: 91.8%

Question: Which cell viability remaining does the source give for MDAMB175VII here?
Answer: 36%

Question: With KURAMOCHI as the target, how does the cell viability remaining read?
Answer: 121%

Question: Which cell viability remaining does the source give for OVMANA here?
Answer: 87.9%

Question: How did the cell viability remaining turn out when SNB19 was run?
Answer: 70.1%

Question: How did the cell viability remaining turn out when HS746T was run?
Answer: 83%

Question: Which cell viability remaining does the source give for SHP77 here?
Answer: 50.2%

Question: Which cell viability remaining does the source give for DLD1 here?
Answer: 46.8%

Question: Which cell viability remaining does the source give for ESS1 here?
Answer: 73.5%

Question: HEC251 was tested. Which cell viability remaining did it give?
Answer: 91.8%

Question: Which cell viability remaining does the source give for TOV112D here?
Answer: 16%

Question: How did the cell viability remaining turn out when H661 was run?
Answer: 34.6%

Question: Which cell viability remaining does the source give for LS513 here?
Answer: 55.8%

Question: How did the cell viability remaining turn out when SW480 was run?
Answer: 81.7%
